{
  "source": "PubChem BioAssay (NCATS)",
  "key": {"[1]": {"target": "Calcium and integrin-binding protein 1 (Homo sapiens) (UniProt Q99828)", "sequence (Q99828 whole entry, looked up)": "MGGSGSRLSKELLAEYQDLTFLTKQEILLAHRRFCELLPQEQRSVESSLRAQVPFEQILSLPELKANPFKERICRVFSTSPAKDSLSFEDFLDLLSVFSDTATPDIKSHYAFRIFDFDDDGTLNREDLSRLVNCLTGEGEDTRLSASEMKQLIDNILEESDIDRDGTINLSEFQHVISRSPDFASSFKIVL", "assay": "Primary qHTS for Identification of Calcium Integrin Binding Protein 1 (CIB1) Competitor (AID 1508620);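 note: GST tagged CIB1 binding a fluorescein labelled alphaIIb integrin peptide tracer; top concentration of the series differs between compounds; % is set by controls: 0 for no effect and ±100 for the full control effect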", "procedure,_shortened": "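Fluorescence polarization competition: CIB1-GST (1 uM final) preincubated with compound 15 min at room temperature, then FITC-labeled alphaIIb peptide (100 nM final) added for another 15 min. Polarization read at Ex 480/Em 540.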"}, "[2]": {"target": "N-terminal Xaa-Pro-Lys N-methyltransferase 1 (Homo sapiens) (UniProt Q9BV86)", "sequence (Q9BV86 whole entry, looked up)": "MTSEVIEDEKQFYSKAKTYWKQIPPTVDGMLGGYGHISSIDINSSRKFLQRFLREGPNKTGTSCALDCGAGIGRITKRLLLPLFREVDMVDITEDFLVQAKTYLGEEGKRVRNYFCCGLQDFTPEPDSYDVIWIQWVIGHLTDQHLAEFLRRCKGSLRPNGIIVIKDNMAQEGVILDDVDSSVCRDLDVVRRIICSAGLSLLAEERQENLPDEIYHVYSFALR", "assay": "Confirmatory qHTS for Inhibitors of N-terminal methyltransferase 1 (NTMT1): MTaseGlo Assay (AID 1645874); note: potency is the fitted concentration of half-maximal effect; nearly all actives have a fitted effect of over 65% in size", "procedure,_shortened": "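Inhibition was derived from luminescence after SAH-to-ATP conversion, scaled between no-enzyme and DMSO wells, then fitted by 4-parameter Hill. Conditions: 125 nM NTMT1, 100 uM SAM, 1 uM SPKRIA, 30 min RT.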"}, "[3]": {"target": "Lysosomal acid glucosylceramidase (Homo sapiens) (UniProt P04062)", "sequence (P04062 whole entry, looked up)": "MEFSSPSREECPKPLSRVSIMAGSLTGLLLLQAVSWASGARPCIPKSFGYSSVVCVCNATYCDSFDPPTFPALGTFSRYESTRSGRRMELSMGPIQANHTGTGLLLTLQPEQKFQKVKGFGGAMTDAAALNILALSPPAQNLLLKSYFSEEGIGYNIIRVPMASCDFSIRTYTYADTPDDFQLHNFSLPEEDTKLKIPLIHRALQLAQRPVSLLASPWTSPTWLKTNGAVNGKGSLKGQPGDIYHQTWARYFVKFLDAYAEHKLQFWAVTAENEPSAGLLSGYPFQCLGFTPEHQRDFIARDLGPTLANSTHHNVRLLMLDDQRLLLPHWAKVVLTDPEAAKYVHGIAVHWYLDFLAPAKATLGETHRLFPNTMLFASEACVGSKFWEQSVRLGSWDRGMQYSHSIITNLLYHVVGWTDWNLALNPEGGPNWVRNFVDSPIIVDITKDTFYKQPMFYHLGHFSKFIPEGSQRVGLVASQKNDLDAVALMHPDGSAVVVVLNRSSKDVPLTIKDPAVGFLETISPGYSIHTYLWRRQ", "assay": "Glucocerebrosidase-p2 (AID 348; in the data active = potency below about 10 µM; note: potency is the fitted concentration of half-maximal effect)", "details": "purified GBA, blue fluorogenic substrate, 40 min", "procedure,_shortened": "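Normal human glucocerebrosidase (0.2 nM) with blue fluorogenic substrate (80 uM final) in citrate/phosphate pH 5.9 with 10mM sodium taurocholate, 0.01% tween-20; 40 min RT, NaOH/glycine stop; fluorescence Ex 365/Em 440; AC50 from a titration from 0.6 nM upwards.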"}, "[4]": {"target": "Cytochrome P450 1A2 (Homo sapiens) (UniProt P05177)", "sequence (P05177 whole entry, looked up)": "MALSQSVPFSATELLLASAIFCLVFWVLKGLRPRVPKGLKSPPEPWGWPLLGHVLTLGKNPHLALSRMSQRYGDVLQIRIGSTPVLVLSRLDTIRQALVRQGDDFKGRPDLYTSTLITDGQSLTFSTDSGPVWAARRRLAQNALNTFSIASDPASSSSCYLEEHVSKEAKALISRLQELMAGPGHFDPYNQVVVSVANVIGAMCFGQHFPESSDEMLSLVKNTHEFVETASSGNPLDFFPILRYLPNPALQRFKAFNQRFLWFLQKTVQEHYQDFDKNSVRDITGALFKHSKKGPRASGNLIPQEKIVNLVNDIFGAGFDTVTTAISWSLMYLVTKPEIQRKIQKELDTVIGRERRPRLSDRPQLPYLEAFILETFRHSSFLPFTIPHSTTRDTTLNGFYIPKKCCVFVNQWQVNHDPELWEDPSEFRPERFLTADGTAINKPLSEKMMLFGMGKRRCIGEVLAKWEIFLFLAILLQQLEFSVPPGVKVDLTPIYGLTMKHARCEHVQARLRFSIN", "assay": "p450-cyp1a2 (AID 410; calls by dose curve; note: potency is the fitted concentration of half-maximal effect)", "procedure,_shortened": "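20nM CYP1A2, 100uM Luciferin-ME (=Km), 100mM KPO4; cpd 10 min RT; +NADPH regen, 60 min RT; stop/detect 20 min; luminescence. Normalized to furafylline 57 uM = full inhibition.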"}, "[5]": {"assay": "Stat Signaling Pathway (AID 446; active = well fitted curve in either direction with a large enough effect, not every such curve was filed as active;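 note: ME-180 cervical cancer cells given 40 pM IL-6 alongside compound; SIE-controlled beta-lactamase reporter measured as 460/530 nm FRET emission ratio; % is set by controls: 0 for no effect and ±100 for the full control effect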)", "details": "ME-180 SIE beta-lactamase reporter, IL-6 stimulated, 5 h; at 7.69 µM (top of the series) unless noted", "procedure,_shortened": "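Normalization used AC90 stimulation (300 pM IL-6) and AC90 inhibition (125 nM pan-JAK inhibitor at 40 pM IL-6). The underlying signal is SIE-driven beta-lactamase in ME-180 cells after 5 h IL-6 exposure with compound.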"}, "[6]": {"target": "Glucocorticoid receptor (Homo sapiens) (UniProt P04150)", "sequence (P04150 whole entry, looked up, the tested form may be a part)": "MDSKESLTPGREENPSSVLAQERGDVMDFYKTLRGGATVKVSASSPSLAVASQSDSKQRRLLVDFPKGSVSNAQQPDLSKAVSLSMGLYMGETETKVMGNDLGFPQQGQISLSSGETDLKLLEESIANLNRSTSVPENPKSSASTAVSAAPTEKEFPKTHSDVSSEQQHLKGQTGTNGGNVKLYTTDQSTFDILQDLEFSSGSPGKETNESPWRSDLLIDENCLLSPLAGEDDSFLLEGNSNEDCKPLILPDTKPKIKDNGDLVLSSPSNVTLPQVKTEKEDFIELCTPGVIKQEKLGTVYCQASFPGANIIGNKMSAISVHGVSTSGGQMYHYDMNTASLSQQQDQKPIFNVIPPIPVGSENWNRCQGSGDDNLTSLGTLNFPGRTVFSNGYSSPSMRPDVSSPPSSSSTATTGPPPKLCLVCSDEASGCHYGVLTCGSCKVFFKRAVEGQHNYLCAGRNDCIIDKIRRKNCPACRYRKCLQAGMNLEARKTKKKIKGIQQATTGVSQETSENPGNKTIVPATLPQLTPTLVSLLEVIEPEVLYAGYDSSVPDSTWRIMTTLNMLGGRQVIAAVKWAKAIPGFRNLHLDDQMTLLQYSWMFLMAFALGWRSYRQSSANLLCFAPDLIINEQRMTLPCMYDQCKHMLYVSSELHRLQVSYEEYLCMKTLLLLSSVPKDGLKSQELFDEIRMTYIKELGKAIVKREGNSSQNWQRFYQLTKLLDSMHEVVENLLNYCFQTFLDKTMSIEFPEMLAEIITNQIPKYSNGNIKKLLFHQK", "assay": "GR-EFC Redistribution (AID 451; calls by dose curve; note: potency is the fitted concentration of half-maximal effect)", "details": "CHO-K1 GR-EFC translocation, beta-gal luminescence, 2 h", "procedure,_shortened": "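CHO-K1 cells stably expressing nuclear-localized β-gal enzyme acceptor and GR fused C-terminally to the enzyme donor fragment; ligand-driven nuclear translocation restores β-gal by complementation. Compounds titrated up to 46 uM final, 2 h at 37 °C; luminescence read.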"}, "[7]": {"target": "Mitogen-activated protein kinase 10 (Mus musculus) (UniProt Q61831)", "assay": "JNK3 AlphaScreen Assay (AID 530; active = well fitted curve in either direction with a large enough effect, not every such curve was filed as active; note: % is set by controls: 0 for no effect and ±100 for the full control effect)", "procedure,_shortened": "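Biotinylated GST-cJun(1-79) served as substrate for JNK3 in HepG2 lysates stimulated with IL-1beta and TNF-alpha. ATP was 10 uM final, pH 7.6. Ser73 phosphorylation was quantified by AlphaScreen (680 nm excitation).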"}, "[8]": {"target": "3',5'-cyclic-AMP phosphodiesterase 4B (Homo sapiens) (UniProt Q07343)", "sequence (Q07343 whole entry, looked up)": "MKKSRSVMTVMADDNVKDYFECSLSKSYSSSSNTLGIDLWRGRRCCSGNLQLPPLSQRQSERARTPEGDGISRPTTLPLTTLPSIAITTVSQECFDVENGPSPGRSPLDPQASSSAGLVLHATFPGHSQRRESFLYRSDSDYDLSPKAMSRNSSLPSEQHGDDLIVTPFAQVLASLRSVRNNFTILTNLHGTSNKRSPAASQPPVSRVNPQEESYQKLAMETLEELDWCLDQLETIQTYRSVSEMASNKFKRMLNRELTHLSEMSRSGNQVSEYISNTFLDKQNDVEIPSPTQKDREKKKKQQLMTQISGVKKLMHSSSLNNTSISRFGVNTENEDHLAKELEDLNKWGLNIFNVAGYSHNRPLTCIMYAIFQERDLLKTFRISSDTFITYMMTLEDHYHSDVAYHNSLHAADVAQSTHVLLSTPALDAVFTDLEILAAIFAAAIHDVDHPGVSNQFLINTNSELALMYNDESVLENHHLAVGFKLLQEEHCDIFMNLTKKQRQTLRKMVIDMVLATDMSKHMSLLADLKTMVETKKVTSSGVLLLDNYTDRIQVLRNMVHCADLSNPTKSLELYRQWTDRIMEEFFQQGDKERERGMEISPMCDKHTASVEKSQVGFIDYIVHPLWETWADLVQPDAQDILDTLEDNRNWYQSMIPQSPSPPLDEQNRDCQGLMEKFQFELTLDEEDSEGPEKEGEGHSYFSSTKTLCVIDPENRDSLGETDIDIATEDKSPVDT", "assay": "qHTS Assay for Inhibitors of PDE-IV (AID 607; active = well fitted activation curve with a large enough effect in the main read-out, with a control signal flat, not every such curve was filed as active; note: % of control where 0% means no effect)", "procedure,_shortened": "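HEK293 ACTOne cells with CNG channel (1000/well), endogenous PDE4; membrane potential dye, compounds up to 22.9 uM final. Fluorescence Ex 535/Em 590; RO 20-1724 (100 uM final) as reference.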"}, "[9]": {"target": "Cytochrome P450 2D6 (Homo sapiens) (UniProt P10635)", "sequence (P10635 whole entry, looked up)": "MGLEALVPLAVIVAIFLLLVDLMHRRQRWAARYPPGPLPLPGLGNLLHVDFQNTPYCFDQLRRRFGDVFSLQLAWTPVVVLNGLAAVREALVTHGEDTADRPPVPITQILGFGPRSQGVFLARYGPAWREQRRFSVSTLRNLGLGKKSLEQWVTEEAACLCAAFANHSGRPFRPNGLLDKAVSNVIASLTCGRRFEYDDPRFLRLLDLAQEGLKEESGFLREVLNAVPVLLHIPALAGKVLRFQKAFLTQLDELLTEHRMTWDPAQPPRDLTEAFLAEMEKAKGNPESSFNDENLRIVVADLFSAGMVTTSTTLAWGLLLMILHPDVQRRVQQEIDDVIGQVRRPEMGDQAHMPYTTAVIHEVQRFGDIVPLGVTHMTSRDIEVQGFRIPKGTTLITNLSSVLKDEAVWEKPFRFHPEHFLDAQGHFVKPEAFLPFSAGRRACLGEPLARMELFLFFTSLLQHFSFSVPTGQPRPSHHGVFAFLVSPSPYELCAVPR", "assay": "qHTS Assay for Inhibitors and Substrates of Cytochrome P450 2D6 (AID 891); note: potency is the fitted concentration of half-maximal effect; nearly all actives have a fitted effect of over 60% in size", "procedure,_shortened": "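Luminescent read-out of luciferin formed by 5 nM human CYP2D6 demethylating 30 uM Luciferin-ME EGE (Km level) over 60 min at room temperature after NADPH regeneration addition. Data normalized to full inhibition by 1.43 uM quinidine.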"}, "[10]": {"assay": "qHTS profiling for inhibitors of Plasmodium falciparum (DD2) proliferation (AID 743323; call rule not given here)", "details": "lower = more inhibition; at 28.7 µM (top of the series)", "procedure,_shortened": "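P. falciparum Dd2-infected erythrocytes (0.3% parasitemia, 2.5% hematocrit) exposed 72 h at 37 C, 5% CO2. Lysis with SYBR Green, overnight at room temperature, fluorescence 485/535 nm; normalized to 0.29 uM artemisinin and DMSO.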"}, "[11]": {"assay": "qHTS profiling for inhibitors of Plasmodium falciparum (HB3) proliferation (AID 743324);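 note: 100% = DMSO vehicle wells and 0% = artemisinin-treated control wells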", "details": "Plasmodium falciparum HB3 blood-stage proliferation; at 28.7 µM (top of the series)", "procedure,_shortened": "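SYBR Green fluorescence (485 ex/535 em) of lysed cultures, incubated overnight at room temperature in the dark, quantifies parasite DNA. Infected erythrocytes at 0.3% parasitemia and 2.5% hematocrit were exposed 72 h; values normalized to DMSO and 0.29 uM artemisinin controls.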"}, "[12]": {"assay": "Primary qHTS for small molecule stabilizers of the endoplasmic reticulum resident proteome: Secreted ER Calcium Modulated Protein (SERCaMP) assay (AID 1508630); note: % is set by controls: 0 for no effect and ±100 for the full control effect", "procedure,_shortened": "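The SH-SY5Y reporter protocol was run at 3 concentrations up to 38.3 uM (primary) or 11 concentrations (follow-up): 16 h compound, 100 nM thapsigargin for 4 h, then extracellular luciferase luminescence.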"}, "[13]": {"assay": "AP1 Signaling Pathway (AID 357; active = well fitted curve in either direction with a large enough effect, not every such curve was filed as active; note: % is set by controls: 0 for no effect and ±100 for the full control effect)", "details": "ME-180 AP-1-bla reporter, EGF-induced, beta-lactamase ratio, 5 h; at 7.69 µM (top of the series) unless noted", "procedure,_shortened": "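Titration-series screen for positive or negative modulators of EC50 EGF-induced signaling in ME-180 cells carrying an AP-1-driven beta-lactamase reporter. After 5 hours at 37 degrees Celsius, CCF4 460nm/530nm emission ratio gave %Activity; AC50 values derived.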"}, "[14]": {"assay": "NFAT Signaling Pathway (AID 444; active = well fitted curve in either direction with a large enough effect, not every such curve was filed as active; note: % is set by controls: 0 for no effect and ±100 for the full control effect)", "details": "Jurkat NFAT-bla M1, carbachol, beta-lactamase ratio, 5 h; at 7.69 µM (top of the series) unless noted", "procedure,_shortened": "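Jurkat cells carrying an NFAT-driven β-lactamase reporter and co-transfected muscarinic M1 receptor were treated with compound plus carbachol (1 uM final, an EC50 level) for 5 h at 37 °C. CCF4 loading followed for 1 h at RT; 460/530 nm ratio gave %activity.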"}, "[15]": {"target": "Glucocorticoid receptor (Homo sapiens) (UniProt P04150)", "assay": "GR-GFP Redistribution (AID 450;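 active = compounds whose dose series gives a full or clear partial fitted curve of increased nuclear translocation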; note: potency is the fitted concentration of half-maximal effect)", "details": "U2OS GR-GFP nuclear translocation, laser cytometry, 2 h"}, "[16]": {"target": "Cytochrome P450 2C19 (Homo sapiens) (UniProt P33261)", "sequence (P33261 whole entry, looked up)": "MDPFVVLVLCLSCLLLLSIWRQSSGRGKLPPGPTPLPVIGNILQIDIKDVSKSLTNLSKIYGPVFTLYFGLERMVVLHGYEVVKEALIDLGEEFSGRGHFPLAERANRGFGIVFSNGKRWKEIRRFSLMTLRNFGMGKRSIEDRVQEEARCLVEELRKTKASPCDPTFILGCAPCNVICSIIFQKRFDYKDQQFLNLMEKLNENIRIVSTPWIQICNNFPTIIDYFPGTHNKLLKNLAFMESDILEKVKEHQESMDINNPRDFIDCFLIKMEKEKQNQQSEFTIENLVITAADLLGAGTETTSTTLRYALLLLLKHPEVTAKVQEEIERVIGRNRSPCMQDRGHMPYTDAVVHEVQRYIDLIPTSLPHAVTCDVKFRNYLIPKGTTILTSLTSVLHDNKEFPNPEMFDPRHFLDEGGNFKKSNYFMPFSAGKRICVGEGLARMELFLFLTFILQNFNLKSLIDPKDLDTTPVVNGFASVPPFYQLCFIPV", "assay": "qHTS Assay for Inhibitors and Substrates of Cytochrome P450 2C19 (AID 899); note: potency is the fitted concentration of half-maximal effect; nearly all actives have a fitted effect of over 60% in size", "procedure,_shortened": "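Human CYP2C19 (5nM) with Luciferin-H EGE at 10uM (its KM) in 50mM KPO4 was preincubated with compound for 10 min at 37C. NADPH regeneration started a 60 min 37C reaction. Luciferin was read by luminescence, normalized to 57uM ketoconazole.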"}, "[17]": {"assay": "Confirmation and Secondary Assay for Modulators of Hemoglobin Beta Chain Splicing at IVS2 654 locus (AID 910); note: % of control where 0% means no effect", "procedure,_shortened": "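HeLa cells stably carrying EGFP interrupted by mutant beta-globin IVS2-654 intron (CMV-driven) were treated with compound for 2 days at 37C; corrected splicing was scored as total peak GFP intensity per well (488 nm excitation, 500-520 nm emission).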"}, "[18]": {"assay": "Confirmation and Secondary Assay for Modulators of Hemoglobin Beta Chain Splicing at IVS2 705 locus (AID 930); note: % of control where 0% means no effect", "procedure,_shortened": "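Fluorescence gain (488 nm laser, 500-520 nm PMT) reflects restored correct splicing of a mutant IVS2-705 intron inside EGFP in stably transfected HeLa cells after 2-day compound treatment.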"}, "[19]": {"assay": "qHTS Assay for Lipid Storage Modulators (AID 1519; calls by dose curve)", "details": "Drosophila S3 cells, BODIPY lipid droplet/cell ratio, laser cytometry, cells loaded with oleic acid", "procedure,_shortened": "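Cells seeded at 5,000 per well were treated with compounds over a concentration series and loaded with oleic acid (400 uM, as added). Lipid droplet fluorescence (488 nm excitation, 500-530 nm channel) was read by laser-scanning cytometry and normalized to 20 uM Triacsin C.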"}, "[20]": {"target": "Ubiquitin carboxyl-terminal hydrolase 1 (Homo sapiens) (UniProt O94782)", "sequence (O94782 whole entry, looked up)": "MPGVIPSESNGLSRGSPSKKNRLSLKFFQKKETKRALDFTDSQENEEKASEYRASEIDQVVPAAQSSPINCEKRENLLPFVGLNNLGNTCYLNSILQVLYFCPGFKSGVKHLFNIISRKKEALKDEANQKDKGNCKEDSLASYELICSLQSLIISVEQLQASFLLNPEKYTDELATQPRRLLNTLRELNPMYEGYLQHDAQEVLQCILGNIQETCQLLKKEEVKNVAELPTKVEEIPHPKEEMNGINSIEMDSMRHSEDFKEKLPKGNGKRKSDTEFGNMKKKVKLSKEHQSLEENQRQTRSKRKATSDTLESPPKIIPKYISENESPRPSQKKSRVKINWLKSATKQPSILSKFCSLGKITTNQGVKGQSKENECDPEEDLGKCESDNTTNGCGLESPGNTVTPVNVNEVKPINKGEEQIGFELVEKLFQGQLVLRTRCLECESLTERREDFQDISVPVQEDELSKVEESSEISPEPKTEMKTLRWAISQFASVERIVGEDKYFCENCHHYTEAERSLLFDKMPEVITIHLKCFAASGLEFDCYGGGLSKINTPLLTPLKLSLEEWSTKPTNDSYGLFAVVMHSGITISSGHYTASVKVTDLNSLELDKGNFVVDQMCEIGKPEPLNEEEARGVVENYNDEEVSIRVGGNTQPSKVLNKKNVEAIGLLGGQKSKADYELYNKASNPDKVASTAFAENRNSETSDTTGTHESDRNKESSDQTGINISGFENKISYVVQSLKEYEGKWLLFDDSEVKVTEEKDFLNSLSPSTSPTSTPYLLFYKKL", "assay": "Inhibitors of USP1/UAF1: Pilot qHTS (AID 504865);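 note: rhodamine fluorescence freed from ubiquitin-rhodamine substrate followed over time; top concentration of the series differs between compounds; % is set by controls: 0 for no effect and ±100 for the full control effect; nearly all actives have a fitted effect of over 35% in size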", "procedure,_shortened": "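Enzyme-free wells gave the negative control, while test wells held 1nM USP1/UAF1 preincubated with compound for 15 min at room temperature. Ub-Rho at 150nM final started the reaction, and fluorescence at 480/540 nm was recorded kinetically.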"}},
  "note": "Inconclusive results are not listed. Calls of active or inactive are those of the source. Unless noted, calls come from the whole dose curve; as a rule, active = well fitted curve in the direction sought with a large enough effect; inconclusive = small, poorly fitted or top-dose-only effect, or another doubt; inactive = no such curve, though single readings can be large; an effect the other way counts as inactive or inconclusive.",
  "data": [
    {"smiles": "CC(=O)Nc1sc2c(c1-c1ccc3scnc3c1)CCNC2", "values": [
      {"measurement": "Potency", "setting": "[1]", "result": "inactive"},
      {"measurement": "Potency", "setting": "[2]", "result": "44.7 µM (active)"}
    ]},
    {"smiles": "COc1cc(Nc2nc(-c3ccncc3)nc3ccccc23)ccc1N1CCN(C)CC1", "values": [
      {"measurement": "Potency", "setting": "[1]", "result": "inactive"},
      {"measurement": "Potency", "setting": "[2]", "result": "17 µM (active)"}
    ]},
    {"smiles": "Cc1noc(C)c1C(=O)N1CCC2(CCCN(C(c3ccccc3)c3ccccc3)C2)CC1", "values": [
      {"measurement": "Potency", "setting": "[3]", "result": "> 11.4 µM (inactive)"},
      {"measurement": "Potency", "setting": "[4]", "result": "inactive"},
      {"measurement": "activity, negative = inhibition", "setting": "[5]", "result": "-11.6% (inactive)"},
      {"measurement": "Potency", "setting": "[6]", "result": "> 46 µM (inactive)"},
      {"measurement": "outcome", "setting": "[7]", "result": "inactive"},
      {"measurement": "Potency", "setting": "[8]", "result": "inactive"},
      {"measurement": "Potency", "setting": "[9]", "result": "2 µM (active)"},
      {"measurement": "activity, percent of control", "setting": "[10]", "result": 22.6, "unit": "%"},
      {"measurement": "remaining proliferation (% of control), lower = more inhibition", "setting": "[11]", "result": 10.2, "unit": "%"},
      {"measurement": "Potency", "setting": "[1]", "result": "inactive"},
      {"measurement": "Potency", "setting": "[12]", "result": "inactive"}
    ]},
    {"smiles": "Cc1cccc(CNc2ncnc3ccc(-c4ccoc4)cc23)c1", "values": [
      {"measurement": "activity change, negative = inhibition", "setting": "[13]", "result": "-19.9% (inactive)"},
      {"measurement": "Potency", "setting": "[4]", "result": "3.98 µM (active)"},
      {"measurement": "activity change, negative = inhibition", "setting": "[14]", "result": "-14.2% (inactive)"},
      {"measurement": "activity, negative = inhibition", "setting": "[5]", "result": "-30% (inactive)"},
      {"measurement": "Potency", "setting": "[15]", "result": "> 46 µM (inactive)"},
      {"measurement": "Potency", "setting": "[6]", "result": "> 46 µM (inactive)"},
      {"measurement": "outcome", "setting": "[7]", "result": "inactive"},
      {"measurement": "Potency", "setting": "[16]", "result": "7.94 µM (active)"},
      {"measurement": "outcome", "setting": "[17]", "result": "inactive"},
      {"measurement": "outcome", "setting": "[18]", "result": "inactive"},
      {"measurement": "activity change, negative = inhibition", "setting": "[19]; at 57.5 µM (top of the series)", "result": "-3% (inactive)"},
      {"measurement": "max response", "setting": "[19]; measured here: cell count channel max response", "result": 11.4, "unit": "%"},
      {"measurement": "max response", "setting": "[19]; measured here: lipid channel max response", "result": 6.71, "unit": "%"},
      {"measurement": "Potency", "setting": "[20]", "result": "inactive"},
      {"measurement": "Potency", "setting": "[1]", "result": "inactive"},
      {"measurement": "Potency", "setting": "[12]", "result": "inactive"}
    ]},
    {"smiles": "c1cncc(-c2ccc3ncnc(NCc4cccs4)c3c2)c1", "values": [
      {"measurement": "Potency", "setting": "[1]", "result": "inactive"},
      {"measurement": "Potency", "setting": "[2]", "result": "39.8 µM (active)"}
    ]}
  ]
}
